This excerpt belongs to a sample that is enriched for hits.
CHX counter = counter-screen for Shiga toxin inhibitors: cycloheximide protein synthesis inhibition; cell reporter, cycloheximide protein synthesis inhibition counterscreen; AID 2314; max response, %; 12% of 300,000 active; in the data active = max response mostly above about 13%, no sharp cut-off; inactive = mostly below about 14%; also: read at 38.3 µM for the half of the compounds with a filed dose
LmPK inh = blocks Leishmania mexicana pyruvate kinase activity; purified LmPK, Kinase-Glo ATP luminescence, 1 h; Potency, µM (highest dose often 57.5 µM), usual class: inhibitors; Q27686; 0.37% of 290,000 active; AID 1721
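Purified LmPK (0.1 nM) with 0.5 mM PEP and 0.1 mM ADP in imidazole buffer pH 7.2 with MgCl2/KCl, 1 h at room temperature. ATP formed was read by luciferase luminescence and normalized to no-enzyme and uninhibited controls.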
Sm TGR inh = S. mansoni TGR enzyme inhibition; Q962Y6; purified TGR, DTNB reduction, TNB absorbance 405 nm; Potency, µM (titrated, usually from 114 µM), most hits filed as inhibitors; 3% of 360,000 active; also: nearly all actives have a fitted effect of over 60% in size
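TGR 20 nM + NADPH 100 uM (dispensed conc.), cpd preinc 15 min RT; start with NADPH (500 uM addition) then DTNB (15 mM addition). Kinetic TNB absorbance, 405 nm filter. Four-parameter Hill fit across titration.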
Shiga inhibitor = blocks Shiga toxin action in Vero cells. Vero cells, Shiga toxin protein synthesis inhibition reporter. inhibition, % at 38.7 µM. 9.2% of 290,000 active; in the data active = inhibition mostly above about 28%, no sharp cut-off; inactive = mostly below about 43%
Giardia FBPA inh = inhibitors of Giardia lamblia fructose-1,6-bisphosphate aldolase; A8B2U2; purified Giardia FBPA; Potency, µM (top dose mostly 59.6 µM), hits mostly inhibitors; 0.71% of 290,000 active; AID 2451; also: nearly all actives have a fitted effect of over 55% in size
Target sequence (A8B2U2 whole entry, looked up): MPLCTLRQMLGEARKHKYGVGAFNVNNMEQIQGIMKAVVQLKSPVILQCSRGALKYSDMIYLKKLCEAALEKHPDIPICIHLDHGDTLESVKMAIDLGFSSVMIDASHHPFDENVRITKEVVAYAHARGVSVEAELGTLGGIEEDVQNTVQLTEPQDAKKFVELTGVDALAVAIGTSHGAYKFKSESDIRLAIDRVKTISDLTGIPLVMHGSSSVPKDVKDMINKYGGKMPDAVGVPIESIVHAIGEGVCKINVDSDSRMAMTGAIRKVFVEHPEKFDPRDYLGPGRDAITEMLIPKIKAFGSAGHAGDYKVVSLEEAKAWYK
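40 nM FBPA preincubated 10 min at RT with compound (up to 57.5 uM final), then substrate plus GAPDH/TPI/NAD/arsenate coupling and diaphorase/resazurin added. Fluorescence read after 20 min at RT, 525/598 nm.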
Tb PYK inh = inhibitors of Trypanosoma brucei pyruvate kinase. 0.12% of 410,000 active. Potency, µM (series often up to 76.8 µM), hits mostly inhibitors. AID 624173. TbPYK enzyme, Kinase-Glo Plus ATP luminescence, 45 min; also: nearly all actives have a fitted effect of over 50% in size
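Enzyme and substrate buffer are dispensed first and compound is pin-transferred. ADP at 130 uM final then starts the reaction, which runs 45 min at room temperature. Detection reagent is added for 10 min before luminescence is imaged.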
A number is an active result; – = inactive; ? = inconclusive; · = no result shown; + = active, no number. Unless noted, calls follow the shape of the dose curve; as a rule, active = well fitted curve in the direction sought with a large enough effect; inconclusive = small, poorly fitted or top-dose-only effect, or another doubt; inactive = no such curve, though single readings can be large; an effect the other way counts as inactive or inconclusive.

SMILES	CHX counter	LmPK inh	Sm TGR inh	Shiga inhibitor	Giardia FBPA inh	Tb PYK inh
CCC(=O)N1c2ccccc2NC2=C(C(=O)CC(c3ccco3)C2)C1c1ccco1 (stereo not drawn)	–	–	?	–	–	–
O=c1c2oc3ccccc3c2ncn1Cc1ccc(Br)cc1	·	·	–	·	·	–
O=C(CCCc1ccccc1)Nc1cccc(C(=O)O)c1	60	–	·	122	–	–
O=C1Cc2ccccc2C(=O)N1c1ccccc1	–	–	–	–	–	–
COc1ccc(-c2nn(-c3ccccc3)cc2CO)cc1	61.2	–	–	163.9	–	–
Cc1ccccc1-c1nc2sc(C)c(C)c2c(=O)o1	16.8	–	–	·	–	–
Cc1ccc2cc(-c3noc(C4CCCCC4)n3)c(=O)[nH]c2c1	–	–	–	–	–	–
Cc1ccc(Nc2nc(N)nc(CSC(=S)N3CCOCC3)n2)cc1	46	–	–	96	–	–
CCOC(=O)C(C(=O)NCc1ccc(F)cc1)c1ncc(C(F)(F)F)cc1Cl (stereo not drawn)	17	–	–	–	–	–
CC(=O)Nc1ccc(-c2nnc3n(CC(C)C)c(=O)c4ccccc4n23)cc1	·	·	–	·	·	–
Cc1nc2cc(NC(=O)NCc3ccco3)ccc2o1	17	–	–	49	–	–
CN1C(=O)C(Cc2c[nH]c3ccccc23)C(=O)N(C)C1=O	–	–	14µM	–	?	·
CCSc1nc2ccccc2n1C(=O)/C=C/c1ccc(OC)c(OC)c1	13	–	–	–	–	–
O=C1NC(=O)/C(=C\c2ccc(Cl)nc2)S1	34	–	–	68	–	–
O=C(/C=C/c1cn(-c2ccccc2)nc1-c1ccccc1)Nc1ccc(C(=O)O)cc1	–	–	–	63	–	–
O=C(CCCc1ccccc1)NCCCc1ccccc1	–	–	–	–	–	–
Nc1nc(CSC(=S)N2CCCCC2)nc(Nc2ccccc2)n1	40	–	–	87	–	–
O=C(CCl)Nc1cccc(-c2cnc3ccccc3n2)c1	46.2	–	?	72.4	?	–
O=c1c2ccccc2[nH]c(=S)n1-c1cccnc1	–	–	–	–	–	–
CCOC(=O)C1=NN(c2ccc(Cl)cc2)C(=O)C1	57	–	–	121	–	–
Cc1ccc(-n2c(C)cc(C(=O)Cn3nc(C(=O)O)c4ccccc4c3=O)c2C)cc1	19.0	–	–	41.8	–	–
CC(C)(C)n1nnnc1C(c1ccc(C(F)(F)F)cc1)N(Cc1ccc(F)cc1)Cc1ccco1 (stereo not drawn)	13.0	–	–	+	–	–
Cc1cc(C)c2c(CC(=O)Nc3nccs3)coc2c1	20.1	–	–	–	–	–
CC(=O)N1CCc2cc(S(=O)(=O)C(C)CC(=O)Nc3ccc(OC(F)(F)F)cc3)ccc21 (stereo not drawn)	29	–	–	–	–	–
Cc1cccc(N2CCN(C(=O)CCC(=O)NNc3nc4ccccc4c4nc(C)nn34)CC2C)c1 (stereo not drawn)	·	·	–	·	·	–
SMILES	CHX counter	LmPK inh	Sm TGR inh	Shiga inhibitor	Giardia FBPA inh	Tb PYK inh
CCc1c2c(nc3ccc(OC)cc13)COC2	·	·	·	·	–	·
O=S(=O)(Cc1ccccc1)c1nnnn1C1CCCCC1	·	·	·	·	–	·
Cc1cccc(C(=O)Nc2ccc(N3CCC(CCN4CCOCC4)CC3)c(C(=O)O)c2)c1	·	·	–	·	·	–
COC(c1ccccc1)c1nnc(CCC(=O)N(C)CCCC2CCCC2)o1 (stereo not drawn)	27	–	–	46	–	–
O=C1/C(=C/c2ccccn2)SC(=S)N1c1cccc(O)c1	36	–	–	38	–	–
O=C(Cc1c[nH]c2ccccc12)OCC(=O)c1ccccc1	48.5	–	–	–	·	–
CC(C)c1ccc(C(=O)OCC(=O)NC2CCCC2)cc1	27	–	–	–	–	–
N#Cc1cccc(NC(=O)CSc2ccccc2)c1	9.1	–	–	–	–	–
COC(=O)Oc1ccc(/C=C/C(=O)OC(C)C)cc1OC(=O)OC	29.9	–	–	–	–	–
O=C(Nc1ccc(S(=O)(=O)NCc2ccco2)cc1)c1ccc2ccccc2n1	89	–	–	51	–	–
O=C(CCCc1ccccc1)Nc1ccc(Br)cc1F	55	–	–	·	–	?
COc1ccc(-n2c(C)cc(C(=O)Cn3nnc4ccccc4c3=O)c2C)cc1	15.4	–	–	–	–	–
O=C(Nc1ccc(Br)cc1)c1cc(Br)cc(Br)c1O	41.8	·	·	93.0	?	–
CC(=O)Nc1cc(-c2cccc(C(=O)NCCO)c2)cn2c(-c3cccc(C(F)(F)F)c3)cnc12	·	·	·	·	·	–
CCC(=O)O[C@H]1C(O[C@@H]2C(C)[C@H](O[C@H]3C[C@@](C)(OC)C(O)C(C)O3)C(C)C(=O)OC(CC)[C@@](C)(O)C(O)[C@H](C)C(=O)C(C)C[C@]2(C)O)OC(C)CC1N(C)C (stereo partly drawn)	·	·	·	·	?	–
COc1ccccc1NC(=O)c1ccc(-c2ccccc2[N+](=O)[O-])o1	60	–	–	115	–	–
CCOc1ccc(N(CC(=O)Nc2ccc(C)c(Cl)c2)S(C)(=O)=O)cc1	24	–	–	–	–	–
Cc1ccc(OCc2cc(C(=O)N(C)C3CCCc4ccccc43)no2)cc1C (stereo not drawn)	·	·	·	·	·	–
O=C(CSc1cn(CC(=O)N2CCCCC2)c2ccccc12)Nc1ccccc1F	·	·	–	·	·	–
CCOC(=O)C1=C(CS(=O)(=O)c2ccc(F)cc2)NC(=O)NC1c1ccc(OCC)c(OC)c1 (stereo not drawn)	·	·	–	·	·	–
CC1(C)N=C(N)N=C(N)N1CCCCc1ccccc1	·	·	·	·	·	–
O=S(=O)(NCc1nnc2ccccn12)c1ccc(Cl)cc1	·	·	–	·	·	–
COc1ccc(/C=C2\CCC(C3CCCC3)C2=O)cc1Cn1cccn1 (stereo not drawn)	–	–	–	–	–	–
CC(=O)c1cccc(NC(=O)C2CCN(c3nnc(-n4cccc4)s3)CC2)c1	·	·	–	·	·	–
